What is called inhibition is the drop in the measured response relative to a control, in per cent.

Test [1] addresses Sphingosine kinase 1 (Homo sapiens) (UniProt Q9NYA1). The conditions noted are these: at 1 µM.
For test [2], the target named is T1, Sphingosine kinase 2 (Homo sapiens) (UniProt Q9NRA0).
T1 sequence (whole entry): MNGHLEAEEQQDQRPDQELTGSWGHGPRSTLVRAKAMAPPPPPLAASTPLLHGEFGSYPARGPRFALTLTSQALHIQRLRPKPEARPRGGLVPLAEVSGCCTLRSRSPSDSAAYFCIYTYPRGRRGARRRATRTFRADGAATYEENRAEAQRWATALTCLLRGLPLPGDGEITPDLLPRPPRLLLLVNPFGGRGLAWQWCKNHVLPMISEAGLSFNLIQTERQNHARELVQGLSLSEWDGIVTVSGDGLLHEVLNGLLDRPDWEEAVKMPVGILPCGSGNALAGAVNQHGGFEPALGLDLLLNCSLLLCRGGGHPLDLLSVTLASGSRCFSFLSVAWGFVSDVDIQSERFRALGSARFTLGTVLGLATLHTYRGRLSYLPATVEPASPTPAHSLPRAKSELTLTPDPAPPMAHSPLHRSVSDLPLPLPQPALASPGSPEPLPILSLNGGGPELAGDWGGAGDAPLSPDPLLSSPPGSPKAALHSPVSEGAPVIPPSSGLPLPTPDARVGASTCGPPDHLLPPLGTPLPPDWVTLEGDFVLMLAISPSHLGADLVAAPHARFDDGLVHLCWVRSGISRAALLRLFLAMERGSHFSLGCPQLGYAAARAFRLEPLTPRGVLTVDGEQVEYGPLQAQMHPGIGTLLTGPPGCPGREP
The conditions noted are these: at 0.1 µM.

Test [3] concerns the target T1, Sphingosine kinase 2 (Homo sapiens). The following applies: at 1 µM.
Test [4] deals with Casein kinase II subunit alpha (Homo sapiens) (UniProt P68400). The conditions noted are these: at 0.1 µM.
The target is the same in test [5]. The conditions noted are these: at 1 µM.
In test [6] the target is T2, Inhibitor of nuclear factor kappa-B kinase subunit alpha (Homo sapiens) (UniProt O15111).
T2 sequence (whole entry): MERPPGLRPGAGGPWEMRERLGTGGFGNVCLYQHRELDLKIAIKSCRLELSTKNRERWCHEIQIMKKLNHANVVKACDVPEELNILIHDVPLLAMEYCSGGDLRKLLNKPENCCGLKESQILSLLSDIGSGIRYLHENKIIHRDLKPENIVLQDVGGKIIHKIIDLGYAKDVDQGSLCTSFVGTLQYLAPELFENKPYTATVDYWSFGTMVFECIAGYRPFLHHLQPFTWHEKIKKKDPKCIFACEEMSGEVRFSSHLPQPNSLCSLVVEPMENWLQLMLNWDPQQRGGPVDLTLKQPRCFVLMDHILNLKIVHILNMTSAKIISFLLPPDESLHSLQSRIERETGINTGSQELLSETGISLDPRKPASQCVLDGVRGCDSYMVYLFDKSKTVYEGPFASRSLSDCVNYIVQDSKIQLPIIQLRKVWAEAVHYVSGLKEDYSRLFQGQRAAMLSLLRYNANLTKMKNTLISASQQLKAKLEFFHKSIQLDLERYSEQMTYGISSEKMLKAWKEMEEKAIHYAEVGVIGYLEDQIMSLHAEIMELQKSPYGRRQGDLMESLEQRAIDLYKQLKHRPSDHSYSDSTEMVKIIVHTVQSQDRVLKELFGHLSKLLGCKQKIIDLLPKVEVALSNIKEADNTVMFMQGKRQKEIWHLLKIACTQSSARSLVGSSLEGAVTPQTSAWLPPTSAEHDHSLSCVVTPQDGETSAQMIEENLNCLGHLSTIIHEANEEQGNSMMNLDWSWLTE
The conditions noted are these: at 0.1 µM.

Test [7] concerns the target T2, Inhibitor of nuclear factor kappa-B kinase subunit alpha (Homo sapiens). The conditions noted are these: at 1 µM.
Test [8] addresses T3, Inhibitor of nuclear factor kappa-B kinase subunit beta (Homo sapiens) (UniProt O14920).
T3 sequence (whole entry): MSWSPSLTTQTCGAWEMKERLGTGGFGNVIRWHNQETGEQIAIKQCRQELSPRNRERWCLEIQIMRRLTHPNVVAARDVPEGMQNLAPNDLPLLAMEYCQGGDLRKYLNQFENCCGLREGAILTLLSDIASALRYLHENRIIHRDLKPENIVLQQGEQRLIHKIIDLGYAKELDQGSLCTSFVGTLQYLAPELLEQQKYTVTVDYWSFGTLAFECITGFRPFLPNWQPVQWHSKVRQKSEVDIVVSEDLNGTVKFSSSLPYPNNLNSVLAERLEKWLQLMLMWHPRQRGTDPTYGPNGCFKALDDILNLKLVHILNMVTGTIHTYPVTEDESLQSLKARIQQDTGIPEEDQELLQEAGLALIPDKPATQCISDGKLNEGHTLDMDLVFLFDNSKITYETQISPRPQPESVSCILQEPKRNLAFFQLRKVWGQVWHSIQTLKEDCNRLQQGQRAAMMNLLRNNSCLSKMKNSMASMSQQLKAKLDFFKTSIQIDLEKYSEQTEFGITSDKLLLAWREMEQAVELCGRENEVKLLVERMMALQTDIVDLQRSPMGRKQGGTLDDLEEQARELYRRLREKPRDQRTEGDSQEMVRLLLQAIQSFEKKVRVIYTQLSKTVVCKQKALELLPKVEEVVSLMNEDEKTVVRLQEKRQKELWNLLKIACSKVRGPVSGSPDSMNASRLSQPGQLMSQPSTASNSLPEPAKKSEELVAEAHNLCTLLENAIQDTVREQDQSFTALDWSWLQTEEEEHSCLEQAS
The conditions noted are these: at 0.1 µM.

Test [9] concerns the target T3, Inhibitor of nuclear factor kappa-B kinase subunit beta (Homo sapiens). The following applies: at 1 µM.
Test [10] deals with T4, Inhibitor of nuclear factor kappa-B kinase subunit epsilon (Homo sapiens) (UniProt Q14164).
T4 sequence (whole entry): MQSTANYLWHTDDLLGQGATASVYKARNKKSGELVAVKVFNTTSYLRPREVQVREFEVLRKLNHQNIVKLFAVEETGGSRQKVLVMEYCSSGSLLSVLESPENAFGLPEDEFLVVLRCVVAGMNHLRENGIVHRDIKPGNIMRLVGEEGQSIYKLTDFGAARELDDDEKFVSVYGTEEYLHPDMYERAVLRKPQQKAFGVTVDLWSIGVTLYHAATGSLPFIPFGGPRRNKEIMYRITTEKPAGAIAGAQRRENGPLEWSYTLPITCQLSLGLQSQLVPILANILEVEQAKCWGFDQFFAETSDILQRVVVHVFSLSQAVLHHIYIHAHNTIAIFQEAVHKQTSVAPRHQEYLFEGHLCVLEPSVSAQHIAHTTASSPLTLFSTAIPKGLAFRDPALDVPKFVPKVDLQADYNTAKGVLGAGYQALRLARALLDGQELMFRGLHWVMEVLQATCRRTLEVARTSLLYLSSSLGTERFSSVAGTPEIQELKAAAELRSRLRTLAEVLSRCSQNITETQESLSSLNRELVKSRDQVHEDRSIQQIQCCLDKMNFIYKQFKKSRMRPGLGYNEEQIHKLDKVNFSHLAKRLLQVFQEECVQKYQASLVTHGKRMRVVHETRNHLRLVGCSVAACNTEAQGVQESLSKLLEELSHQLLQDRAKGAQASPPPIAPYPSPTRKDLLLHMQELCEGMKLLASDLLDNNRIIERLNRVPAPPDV
The following applies: at 0.1 µM.

For test [11], the target named is T5, Serine/threonine-protein kinase Nek1 (Homo sapiens) (UniProt Q96PY6).
T5 sequence (whole entry): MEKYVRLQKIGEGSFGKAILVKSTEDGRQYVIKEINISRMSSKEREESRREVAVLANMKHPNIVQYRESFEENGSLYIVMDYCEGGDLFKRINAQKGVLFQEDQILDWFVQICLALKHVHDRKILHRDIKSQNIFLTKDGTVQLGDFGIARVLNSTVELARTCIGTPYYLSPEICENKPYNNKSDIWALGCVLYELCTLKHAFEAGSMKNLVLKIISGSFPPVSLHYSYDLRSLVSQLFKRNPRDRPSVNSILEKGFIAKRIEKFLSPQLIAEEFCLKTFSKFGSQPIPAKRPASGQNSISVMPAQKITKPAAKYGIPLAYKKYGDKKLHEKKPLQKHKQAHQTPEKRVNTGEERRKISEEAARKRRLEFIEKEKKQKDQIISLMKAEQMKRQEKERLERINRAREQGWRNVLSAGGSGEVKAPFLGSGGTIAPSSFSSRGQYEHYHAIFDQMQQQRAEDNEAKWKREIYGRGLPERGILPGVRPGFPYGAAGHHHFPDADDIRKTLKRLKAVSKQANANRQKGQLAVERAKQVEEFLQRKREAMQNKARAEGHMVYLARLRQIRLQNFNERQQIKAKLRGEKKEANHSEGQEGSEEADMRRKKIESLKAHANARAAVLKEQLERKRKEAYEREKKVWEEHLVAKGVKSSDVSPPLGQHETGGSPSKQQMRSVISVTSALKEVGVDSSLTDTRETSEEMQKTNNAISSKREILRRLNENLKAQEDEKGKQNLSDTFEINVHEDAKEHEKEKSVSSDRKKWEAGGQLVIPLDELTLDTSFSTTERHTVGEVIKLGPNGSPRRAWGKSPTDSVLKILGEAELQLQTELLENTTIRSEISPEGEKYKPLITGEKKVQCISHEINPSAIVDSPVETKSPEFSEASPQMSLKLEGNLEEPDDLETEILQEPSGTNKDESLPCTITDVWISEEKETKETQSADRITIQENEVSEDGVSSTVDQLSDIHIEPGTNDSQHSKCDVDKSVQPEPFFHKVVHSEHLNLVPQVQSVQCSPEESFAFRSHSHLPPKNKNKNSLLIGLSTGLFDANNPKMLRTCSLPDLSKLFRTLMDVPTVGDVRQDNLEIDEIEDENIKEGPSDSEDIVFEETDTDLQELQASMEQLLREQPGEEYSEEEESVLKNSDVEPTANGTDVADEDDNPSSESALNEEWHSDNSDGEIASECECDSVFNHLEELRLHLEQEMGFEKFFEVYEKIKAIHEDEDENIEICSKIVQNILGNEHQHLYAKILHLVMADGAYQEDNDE
The following applies: at 0.1 µM.

In test [12] the target is T5, Serine/threonine-protein kinase Nek1 (Homo sapiens). The following applies: at 1 µM.
Test [13] deals with T6, Serine/threonine-protein kinase Nek2 (Homo sapiens) (UniProt P51955).
T6 sequence (whole entry): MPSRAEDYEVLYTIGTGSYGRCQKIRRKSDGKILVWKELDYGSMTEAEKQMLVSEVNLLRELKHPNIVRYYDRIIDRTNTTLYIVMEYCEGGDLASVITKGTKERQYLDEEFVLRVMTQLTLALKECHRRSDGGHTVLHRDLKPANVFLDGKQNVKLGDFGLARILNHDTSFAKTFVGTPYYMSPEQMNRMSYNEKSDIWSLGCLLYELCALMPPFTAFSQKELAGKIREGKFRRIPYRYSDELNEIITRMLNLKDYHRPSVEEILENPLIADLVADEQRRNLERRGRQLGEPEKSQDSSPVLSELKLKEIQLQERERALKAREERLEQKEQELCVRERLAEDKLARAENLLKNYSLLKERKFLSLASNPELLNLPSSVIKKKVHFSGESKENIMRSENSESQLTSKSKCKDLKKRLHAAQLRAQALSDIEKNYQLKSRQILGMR
The conditions noted are these: at 0.1 µM.

Test [14] has as its target T6, Serine/threonine-protein kinase Nek2 (Homo sapiens). The following applies: at 1 µM.
For test [15], the target named is Serine/threonine-protein kinase Nek6 (Homo sapiens) (UniProt Q9HC98). The conditions noted are these: at 0.1 µM.
Test [16] has the same target. The conditions noted are these: at 1 µM.
In test [17] the target is Serine/threonine-protein kinase Nek7 (Homo sapiens) (UniProt Q8TDX7). The following applies: at 0.1 µM.
Test [18] shares this target. The following applies: at 1 µM.
For test [19], the target named is T7, Serine/threonine-protein kinase Nek9 (Homo sapiens) (UniProt Q8TD19).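 Also: reported value is the mean percent inhibition of NEK9.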
T7 sequence (whole entry): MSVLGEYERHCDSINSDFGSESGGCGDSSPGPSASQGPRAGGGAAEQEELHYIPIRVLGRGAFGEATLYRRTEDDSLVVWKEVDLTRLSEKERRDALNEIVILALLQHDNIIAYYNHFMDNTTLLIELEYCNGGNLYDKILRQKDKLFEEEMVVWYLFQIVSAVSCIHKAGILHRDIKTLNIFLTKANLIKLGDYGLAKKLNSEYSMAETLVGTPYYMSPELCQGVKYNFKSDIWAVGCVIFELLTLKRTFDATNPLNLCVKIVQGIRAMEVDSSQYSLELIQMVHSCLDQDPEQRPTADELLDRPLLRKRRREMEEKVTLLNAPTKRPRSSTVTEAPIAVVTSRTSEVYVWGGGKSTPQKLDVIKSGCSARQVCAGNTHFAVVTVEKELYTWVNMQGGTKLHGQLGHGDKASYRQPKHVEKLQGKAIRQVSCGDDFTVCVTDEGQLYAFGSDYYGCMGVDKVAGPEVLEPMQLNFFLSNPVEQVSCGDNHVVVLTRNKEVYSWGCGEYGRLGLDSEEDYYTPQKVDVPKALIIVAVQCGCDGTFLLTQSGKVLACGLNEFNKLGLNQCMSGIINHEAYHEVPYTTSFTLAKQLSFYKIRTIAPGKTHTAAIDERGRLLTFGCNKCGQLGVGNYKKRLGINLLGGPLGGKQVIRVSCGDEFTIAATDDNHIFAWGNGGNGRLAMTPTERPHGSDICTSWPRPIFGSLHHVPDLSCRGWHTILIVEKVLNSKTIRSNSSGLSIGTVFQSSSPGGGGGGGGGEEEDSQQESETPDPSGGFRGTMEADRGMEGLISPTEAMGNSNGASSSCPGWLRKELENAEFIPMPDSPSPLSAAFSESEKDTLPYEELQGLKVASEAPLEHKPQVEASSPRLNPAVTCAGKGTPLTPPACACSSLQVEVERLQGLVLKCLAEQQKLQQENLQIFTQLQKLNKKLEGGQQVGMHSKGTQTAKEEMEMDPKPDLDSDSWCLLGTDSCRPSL
The following applies: at 0.1 µM.

Sequence of Serine/threonine-protein kinase Nek7 (Homo sapiens) (Q8TDX7 whole entry, looked up): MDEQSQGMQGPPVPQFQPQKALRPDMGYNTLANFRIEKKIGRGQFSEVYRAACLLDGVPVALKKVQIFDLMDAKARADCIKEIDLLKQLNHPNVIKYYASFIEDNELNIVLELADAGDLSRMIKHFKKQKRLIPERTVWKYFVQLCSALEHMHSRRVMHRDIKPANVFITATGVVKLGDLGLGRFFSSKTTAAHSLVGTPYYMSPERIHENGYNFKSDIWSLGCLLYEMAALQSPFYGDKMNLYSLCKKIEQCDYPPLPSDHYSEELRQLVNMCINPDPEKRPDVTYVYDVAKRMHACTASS
Sequence of Casein kinase II subunit alpha (Homo sapiens) (P68400 whole entry, looked up): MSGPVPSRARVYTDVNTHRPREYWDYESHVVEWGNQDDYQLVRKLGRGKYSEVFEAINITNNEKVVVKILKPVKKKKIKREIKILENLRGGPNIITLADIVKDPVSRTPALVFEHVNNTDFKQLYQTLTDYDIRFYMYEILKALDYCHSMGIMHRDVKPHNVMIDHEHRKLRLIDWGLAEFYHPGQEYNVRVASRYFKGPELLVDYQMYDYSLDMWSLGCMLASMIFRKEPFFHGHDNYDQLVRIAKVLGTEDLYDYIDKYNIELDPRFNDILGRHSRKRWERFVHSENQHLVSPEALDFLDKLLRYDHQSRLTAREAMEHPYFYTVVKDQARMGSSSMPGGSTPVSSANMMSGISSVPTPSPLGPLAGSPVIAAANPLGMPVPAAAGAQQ
Sequence of Serine/threonine-protein kinase Nek6 (Homo sapiens) (Q9HC98 whole entry): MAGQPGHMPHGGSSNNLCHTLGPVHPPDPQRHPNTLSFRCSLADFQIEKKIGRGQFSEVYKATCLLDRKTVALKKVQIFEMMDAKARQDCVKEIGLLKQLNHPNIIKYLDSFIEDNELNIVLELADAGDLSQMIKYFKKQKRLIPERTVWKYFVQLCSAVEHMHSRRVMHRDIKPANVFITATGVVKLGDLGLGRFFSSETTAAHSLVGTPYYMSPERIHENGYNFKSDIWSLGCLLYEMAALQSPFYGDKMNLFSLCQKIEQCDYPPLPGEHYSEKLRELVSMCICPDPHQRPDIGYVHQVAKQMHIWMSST
Sequence of Sphingosine kinase 1 (Homo sapiens) (Q9NYA1 whole entry): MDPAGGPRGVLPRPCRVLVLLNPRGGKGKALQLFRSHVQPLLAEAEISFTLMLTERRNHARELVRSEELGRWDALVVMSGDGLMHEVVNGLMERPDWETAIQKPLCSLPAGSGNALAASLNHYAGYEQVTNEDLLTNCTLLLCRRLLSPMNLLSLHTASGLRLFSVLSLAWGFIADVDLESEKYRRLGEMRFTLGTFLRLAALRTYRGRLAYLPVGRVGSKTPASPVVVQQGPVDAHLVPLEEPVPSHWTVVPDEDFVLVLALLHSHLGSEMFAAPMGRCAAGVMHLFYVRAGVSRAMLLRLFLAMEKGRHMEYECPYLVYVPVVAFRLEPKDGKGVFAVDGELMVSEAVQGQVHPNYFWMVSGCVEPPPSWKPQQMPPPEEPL

In the case of `CCc1nccc2c1nc(-c1nonc1N)n2CC`, the inhibition is -1.61% in [1]; 1.28% in test [2]; 1.35% in test [3]; 0.7% in test [4]; -1.05% in test [5]; 2.04% in test [6]. The inhibition in test [7] was -4.71%; in [8] it was 0.02%; in [9], -1.22%; in test [10], 0.57%; in [11] it was 0.36%; in [12], 1.55%. The inhibition in [13] worked out at 0.45%; in test [14], 0.31%; in test [15], 0.37%; in [16], 0.82%; in [17] it was 2.57%; in test [18], 1.72%. Further, in test [19], the inhibition was 0.19%.

Values taken from ChEMBL document CHEMBL1961873, “Compounds: GSK PKIS; Assays: Nanosyn kinase panel” (2012).
